Records with an inconclusive call do not appear. Where a call stands in place of a potency, no number is given. Calls of active or inactive are those of the source. The call rests on the fitted dose curve.
Test: G protein-coupled receptor (GPCR) small molecule agonists, calcium flux assay: HEK293 wild type cell line counter screen (AID 1920065)
Settings: HEK293 WT calcium flux, fluorescence, agonist mode; series mostly up to 57.6 µM
Summary of the method: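 Wild-type HEK293 cells plated 18 h, loaded with calcium dye 1 h at 37 C, then compounds added in agonist mode (ATP as positive control). Kinetic fluorescence Ex/Em 480/540 recorded 3 min at 1 sec intervals; 15 concentrations, triplicate.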
With Cc1cc(C)c(NC(=O)CN(CC(=O)O)CC(=O)O)c(C)c1Br the outcome was “inactive”. With CC(=O)c1c(C)cc(C(C)(C)C)cc1C the outcome was “inactive”. In the case of O=C(O)Cc1c(Cl)ccc(Cl)c1Cl, the outcome is reported as “inactive”. For COc1ccc(C2C(=O)c3ccccc3C2=O)cc1, the outcome was “inactive”. For CCCCCc1ccco1, the outcome was “inactive”. With O=c1cc(-c2ccccc2)oc2ccc3ccccc3c12 the outcome was “inactive”. In the case of CN(CCOc1ccc(NS(C)(=O)=O)cc1)CCc1ccc(NS(C)(=O)=O)cc1, the outcome is reported as “inactive”. For CN(C)CCc1c[nH]c2ccc(C[C@H]3COC(=O)N3)cc12, the outcome was “inactive”. In the case of Cc1ncc(CO)c(C=O)c1O, the outcome is reported as “inactive”. In the case of O=CN1CCCCC1, the outcome is reported as “inactive”. With CCOC(=O)COc1cc(-n2ncc(C(F)(F)F)c(C)c2=O)c(F)cc1Cl the outcome was “inactive”. In the case of Oc1ccc(-c2ccc(O)cc2)cc1, the outcome is reported as “inactive”. With CN1CCN(C2=Nc3ccccc3Sc3ccc(Cl)cc32)CC1 the outcome was “inactive”. With Cc1cccc([N+](=O)[O-])c1C(=O)O the outcome was “inactive”. With c1ccc(C(O[C@H]2CCCN(CCc3ccc4c(c3)OCO4)C2)c2ccccc2)cc1 the outcome was “inactive”. For CC(CCc1ccc(O)cc1)NCCc1ccc(O)c(O)c1 (stereo unspecified), the outcome was “inactive”. In the case of CCC(C)CCCC(C)(C)O (stereo unspecified), the outcome is reported as “inactive”. In the case of CCCCCCOC(=O)CCCCC(=O)OCCCCCC, the outcome is reported as “inactive”. In the case of CC(C)C(=O)OCc1ccccc1, the outcome is reported as “inactive”. In the case of C[C@@]12C(=O)OC(=O)[C@]1(C)C1CCC2O1, the outcome is reported as “inactive”. In the case of CN(C)[C@@H]1C(=O)C(C(=O)NCN2CCCC2)=C(O)[C@@]2(O)C(=O)C3=C(O)c4c(O)cccc4[C@@](C)(O)C3C[C@@H]12 (stereo partly specified), the outcome is reported as “inactive”. For CC(=O)OC1CCCCC1, the outcome was “inactive”. With CCCCCCCCOC(C)=O the outcome was “inactive”. In the case of CCOC(=O)C(C)(C)C, the outcome is reported as “inactive”. With CCCCCCCCN(C)CCCCCCCC the outcome was “inactive”. In the case of COc1cc2nc(Cl)nc(N)c2cc1OC, the outcome is reported as “inactive”. With CCCN(CCC)c1c([N+](=O)[O-])cc(C(F)(F)F)c(N)c1[N+](=O)[O-] the outcome was “inactive”. In the case of COc1ccc(C)cc1[N+](=O)[O-], the outcome is reported as “inactive”. In the case of O=C1c2ccccc2C(=O)C1(O)O, the outcome is reported as “inactive”. With COC[C@H](c1ccc(C(F)(F)F)cc1)N1CCN(C2(C)CCN(C(=O)c3c(C)ncnc3C)CC2)C[C@H]1C the outcome was “inactive”. For CCOc1cccc(N)c1, the outcome was “inactive”. In the case of CCCCCCCCCCCC(C)=O, the outcome is reported as “inactive”. With CC(=O)Oc1ccc(C(C)=O)cc1 the outcome was “inactive”. In the case of CCOC(=O)CCC(=O)OCC, the outcome is reported as “inactive”. For C=CC(OCC)OCC, the outcome was “inactive”. In the case of CN1CCC[C@@H]1Cc1c[nH]c2ccc(CCS(=O)(=O)c3ccccc3)cc12, the outcome is reported as “inactive”. In the case of CCCCCCCCCC(=O)OCC, the outcome is reported as “inactive”.

Test: p53 small molecule agonists, cell-based qHTS assay with human liver microsomes (AID 1963577);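 further: p53 response element beta-lactamase reporter cells with liver microsomes plus NADPH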
Settings: HCT-116 p53RE-bla with human liver microsomes, ratio, 16 h; series mostly up to 66 µM
Summary of the method: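 With metabolic activation: human liver microsomes (0.5 mg/mL final) plus NADPH (0.5 mg/mL final) added alongside compounds to p53RE-bla cells; 16 h 37 C exposure; beta-lactamase read by LiveBLAzer fluorescence.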
For Cc1cc(C)c(NC(=O)CN(CC(=O)O)CC(=O)O)c(C)c1Br, the Potency was “inactive”. For CC(=O)c1c(C)cc(C(C)(C)C)cc1C, the Potency was “inactive”. In the case of O=C(O)Cc1c(Cl)ccc(Cl)c1Cl, the Potency is reported as “inactive”. For CCCCCc1ccco1, the Potency was “inactive”. For O=c1cc(-c2ccccc2)oc2ccc3ccccc3c12, the Potency was “inactive”. With CN(CCOc1ccc(NS(C)(=O)=O)cc1)CCc1ccc(NS(C)(=O)=O)cc1 the Potency was “inactive”. For CN(C)CCc1c[nH]c2ccc(C[C@H]3COC(=O)N3)cc12, the Potency was “inactive”. With Cc1ncc(CO)c(C=O)c1O the Potency was “inactive”. In the case of O=CN1CCCCC1, the Potency is reported as “inactive”. For Oc1ccc(-c2ccc(O)cc2)cc1, the Potency was “inactive”. For CN1CCN(C2=Nc3ccccc3Sc3ccc(Cl)cc32)CC1, the Potency was “inactive”. In the case of CC(CCc1ccc(O)cc1)NCCc1ccc(O)c(O)c1 (stereo unspecified), the Potency is reported as “inactive”. For CCOc1ccc(NC(=O)OC(C)C)cc1OCC, the Potency was “inactive”. In the case of CC(C)C(=O)OCc1ccccc1, the Potency is reported as “inactive”. For C[C@@]12C(=O)OC(=O)[C@]1(C)C1CCC2O1, the Potency was “inactive”. With CN(C)[C@@H]1C(=O)C(C(=O)NCN2CCCC2)=C(O)[C@@]2(O)C(=O)C3=C(O)c4c(O)cccc4[C@@](C)(O)C3C[C@@H]12 (stereo partly specified) the Potency was “inactive”. With CC(=O)OC1CCCCC1 the Potency was “inactive”. With CCCCCCCCOC(C)=O the Potency was “inactive”. For CCOC(=O)C(C)(C)C, the Potency was “inactive”. In the case of CCCCCCCCN(C)CCCCCCCC, the Potency is reported as “inactive”. In the case of COc1cc2nc(Cl)nc(N)c2cc1OC, the Potency is reported as “inactive”. With CCN(CC)c1ccc(C=O)cc1 the Potency was “inactive”. With COc1ccc(C)cc1[N+](=O)[O-] the Potency was “inactive”. With CCOc1cccc(N)c1 the Potency was “inactive”. With CCCCCCCCCCCC(C)=O the Potency was “inactive”. For CC(=O)Oc1ccc(C(C)=O)cc1, the Potency was “inactive”. In the case of CCOC(=O)CCC(=O)OCC, the Potency is reported as “inactive”. For C=CC(OCC)OCC, the Potency was “inactive”. For CN1CCC[C@@H]1Cc1c[nH]c2ccc(CCS(=O)(=O)c3ccccc3)cc12, the Potency was “inactive”. In the case of CCCCCCCCCC(=O)OCC, the Potency is reported as “inactive”.

Test: p53 small molecule agonists, cell-based qHTS assay with rat liver microsomes (AID 1963578)
Settings: HCT-116 p53RE-bla, beta-lactamase ratio, 16 h; series mostly up to 66 µM
Summary of the method: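 Metabolic activation by rat liver microsomes and NADPH, each 0.5 mg/mL final, added right after compounds to p53RE-bla reporter cells (4,000/well, plated 5 h earlier). 16 h at 37 C, then LiveBLAzer substrate for 2 h at room temperature in the dark; fluorescence read-out.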
For CC(=O)c1c(C)cc(C(C)(C)C)cc1C, the Potency was “inactive”. For COc1ccc(C2C(=O)c3ccccc3C2=O)cc1, the Potency was “inactive”. For CCCCCc1ccco1, the Potency was “inactive”. With O=c1cc(-c2ccccc2)oc2ccc3ccccc3c12 the Potency was “inactive”. With Cc1ncc(CO)c(C=O)c1O the Potency was “inactive”. With O=CN1CCCCC1 the Potency was “inactive”. In the case of Oc1ccc(-c2ccc(O)cc2)cc1, the Potency is reported as “inactive”. In the case of CN1CCN(C2=Nc3ccccc3Sc3ccc(Cl)cc32)CC1, the Potency is reported as “inactive”. In the case of Cc1cccc([N+](=O)[O-])c1C(=O)O, the Potency is reported as “inactive”. With c1ccc(C(O[C@H]2CCCN(CCc3ccc4c(c3)OCO4)C2)c2ccccc2)cc1 the Potency was “inactive”. For CC(CCc1ccc(O)cc1)NCCc1ccc(O)c(O)c1 (stereo unspecified), the Potency was “inactive”. With CCC(C)CCCC(C)(C)O (stereo unspecified) the Potency was “inactive”. With CCCCCCOC(=O)CCCCC(=O)OCCCCCC the Potency was “inactive”. For CCOc1ccc(NC(=O)OC(C)C)cc1OCC, the Potency was “inactive”. In the case of CC(C)C(=O)OCc1ccccc1, the Potency is reported as “inactive”. For C[C@@]12C(=O)OC(=O)[C@]1(C)C1CCC2O1, the Potency was “inactive”. With CN(C)[C@@H]1C(=O)C(C(=O)NCN2CCCC2)=C(O)[C@@]2(O)C(=O)C3=C(O)c4c(O)cccc4[C@@](C)(O)C3C[C@@H]12 (stereo partly specified) the Potency was “inactive”. With CCCN(CCC)c1c([N+](=O)[O-])cc(C(F)(F)F)c(N)c1[N+](=O)[O-] the Potency was “inactive”. With CCN(CC)c1ccc(C=O)cc1 the Potency was “inactive”. For O=C1c2ccccc2C(=O)C1(O)O, the Potency was “inactive”. With CCOc1cccc(N)c1 the Potency was “inactive”. With CCCCCCCCCCCC(C)=O the Potency was “inactive”. With CC(=O)Oc1ccc(C(C)=O)cc1 the Potency was “inactive”. For CCCCCCCCCC(=O)OCC, the Potency was “inactive”.

Reference: PubChem BioAssay (Tox21)
